Hit rate of the full screen: of about 310,000 compounds, about 14,000 (4.5%) showed an effect of 50% or more. Effects have a minus sign here. For the sample, strong results were picked, then their nearest neighbours and some compounds at random.
These molecules were tested against human ether-à-go-go-related gene (hERG) potassium channel (human, UniProt Q12809) (assay: primary screen, population patch clamp on CHO cells stably expressing hERG; higher = less effect of the substance).
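Also: peak tail current of the secondary pulse compared with the same well before compound.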

Sequence of human ether-à-go-go-related gene (hERG) potassium channel (Q12809 whole entry, looked up): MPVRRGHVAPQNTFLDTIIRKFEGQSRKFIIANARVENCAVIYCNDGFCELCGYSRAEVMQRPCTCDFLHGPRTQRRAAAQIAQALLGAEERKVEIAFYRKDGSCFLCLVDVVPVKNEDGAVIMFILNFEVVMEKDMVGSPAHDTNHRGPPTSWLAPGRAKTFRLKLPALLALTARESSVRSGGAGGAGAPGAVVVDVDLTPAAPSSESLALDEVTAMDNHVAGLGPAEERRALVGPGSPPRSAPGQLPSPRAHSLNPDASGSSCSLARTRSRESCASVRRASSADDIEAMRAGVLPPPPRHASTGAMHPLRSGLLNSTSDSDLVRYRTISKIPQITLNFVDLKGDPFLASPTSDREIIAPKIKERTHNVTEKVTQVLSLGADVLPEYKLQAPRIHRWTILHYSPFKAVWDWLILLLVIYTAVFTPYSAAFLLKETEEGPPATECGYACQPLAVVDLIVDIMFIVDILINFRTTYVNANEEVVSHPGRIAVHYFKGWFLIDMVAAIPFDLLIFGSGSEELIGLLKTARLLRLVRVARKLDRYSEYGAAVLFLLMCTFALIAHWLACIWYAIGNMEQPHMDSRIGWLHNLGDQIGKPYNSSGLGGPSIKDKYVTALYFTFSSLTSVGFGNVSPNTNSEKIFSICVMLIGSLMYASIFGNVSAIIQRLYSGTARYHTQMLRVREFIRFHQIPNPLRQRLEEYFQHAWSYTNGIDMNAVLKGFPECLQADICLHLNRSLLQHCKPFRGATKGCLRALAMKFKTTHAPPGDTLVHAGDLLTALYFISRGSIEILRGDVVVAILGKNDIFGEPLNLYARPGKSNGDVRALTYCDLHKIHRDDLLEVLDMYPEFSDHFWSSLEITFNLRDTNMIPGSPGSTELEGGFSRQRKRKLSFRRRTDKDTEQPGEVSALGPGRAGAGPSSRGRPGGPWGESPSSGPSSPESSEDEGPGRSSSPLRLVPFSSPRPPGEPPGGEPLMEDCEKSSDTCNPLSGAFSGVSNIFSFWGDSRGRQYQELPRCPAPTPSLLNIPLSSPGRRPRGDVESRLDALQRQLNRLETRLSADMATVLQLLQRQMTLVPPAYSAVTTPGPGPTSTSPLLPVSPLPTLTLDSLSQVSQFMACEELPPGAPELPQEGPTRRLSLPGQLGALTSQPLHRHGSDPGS

Row | Compound | hERG current change (%, negative = inhibition) at 10uM [%]
1 | Cc1cc(-c2nn(-c3ccccc3F)cc2CN2CCCC(O)C2)c(C)s1 (centres unmarked) | -9.16
2 | Cc1ccc(C)c(N2CCN(C(=O)C3CCCN(c4ncnc5c4nc4n5CCCCC4)C3)CC2)c1 (centres unmarked) | -33.6
3 | CN(C)C1=NCCN1CCc1ccc(F)cc1 | -9.03
4 | O=C(N/N=C/c1cccnc1)c1ccccc1OCc1ccc(Br)cc1 | -52.6
5 | Cc1ccc(-n2nc(C(=O)N3CCN(C)CC3)c3c4ccccc4n(C)c3c2=O)cc1 | 5.61
6 | Cc1nc2cc(-c3ccccc3)nn2c(C)c1CCC(=O)N1CCC2(CC1)OCCO2 | -47.2
7 | O=C(O)C(=O)O.O=C(c1ccc(F)cc1)N1CCN(C2CC3CCC2C3)CC1 (centres unmarked) | -2.85
8 | Cc1ccc(CN2CCCCC2C(=O)Nc2ccc(Oc3cccnc3)cc2)o1 (centres unmarked) | -19.4
9 | CCOC(=O)CN(C(=O)CSc1nnc(C)n1-c1ccccc1)c1ccccc1 | 6.79
10 | O=C(CCc1nnc2ccc(N3CCCC3)nn12)Nc1ccc(F)cc1F | 8.27
11 | Cc1ccc(C(=O)CNc2ccccc2)cc1 | 16.2
12 | COCCNC(=O)C(=O)NNC(=O)CCc1ccccc1 | 8.78
13 | O=S(=O)(c1ccccc1F)N1CCN(CCc2ccccc2)CC1 | -5.81
14 | COc1ccc(CC(=O)N/N=C/c2cc([N+](=O)[O-])cc(Br)c2O)cc1 | 6.88
15 | COc1ccc(CCn2c(=N)c(C(=O)NC3CCCC3)cc3c(=O)n4ccccc4nc32)cc1OC | -79.2
16 | COc1cc2c(cc1OC)CN(c1ccc(F)cc1[N+](=O)[O-])CC2 | -27.9
17 | CCCCN(C)C(=O)c1nc2ccccn2c1CN1CCN(c2ncccn2)CC1 | -10.2
18 | COc1ccc(NC(=O)c2nn(C)c(=O)c3ccccc23)cc1S(=O)(=O)Nc1ccccc1Cl | 26
19 | O=C(NC(=S)Nc1ccccc1C(=O)O)c1ccc(-c2ccc(Br)cc2)o1 | 28.3
20 | CN(C)CCCCCCCCCCC(=O)/C=N/O.Cl | -9.03
21 | O=C(CCN1C(=O)c2ccccc2C1=O)N1CCC(c2ccccc2)C1 (centres unmarked) | -43

Row | Compound | hERG current change (%, negative = inhibition) at 10uM [%]
22 | O=C(OCC(O)COc1ccccc1)c1ccc([N+](=O)[O-])cc1 (centres unmarked) | -7.79
23 | CN(C)CCNC(=O)/C(=C/c1ccc(-c2ccc(Cl)cc2)o1)NC(=O)c1ccccc1 | -80.9
24 | Fc1ccc(-c2nnn(Cc3nc4ccccc4s3)n2)cc1 | -11.2
25 | CC12CCC3C(CC=C4CC(O)CCC43C)C1C/C(=C\c1cccc(F)c1)C2=O (centres unmarked) | 7.89
26 | CCCN1CCC(=O)N([C@H](CSc2ccc(OC)cc2)CC(C)C)CC1 | -70.8
27 | CCN(CC)CCNC(=O)c1cn(-c2ccccc2)nc1-c1cccs1.Cl | -69
28 | COc1ccc(C)cc1NC(=S)N1CC(C)OC(C)C1 (centres unmarked) | -11.5
29 | COc1ccc(CCNC(=O)C2CCC(=O)N2CCc2ccccc2)cc1OC (centres unmarked) | 12.4
30 | CCOC(=O)N1CCN(C(=O)c2cc3c(s2)-c2ccc(Cl)cc2S(=O)(=O)C3)CC1 | -66.5
31 | Cc1ccc(Cl)cc1NC(=O)CC1NC2CCCCC2NC1=O (centres unmarked) | 17.6
32 | CCc1nc(Nc2ccc(N3CCN(C(C)=O)CC3)cc2)c2oc3ccccc3c2n1.Cl | -43.7
33 | Cn1c(=O)[nH]c(=O)c2c1nc(N1CCNCC1)n2Cc1cccc2ccccc12 | -16.4
34 | Cc1cc(N2CCN(C(=O)c3ccco3)CC2)c2ccccc2n1 | -71.8
35 | O=[N+]([O-])c1ccc(-c2ccc(S(=O)(=O)N3CCOCC3)cc2)cc1 | -29.8
36 | CCOC(=O)C1=NN(C(=O)c2ccc(OC)cc2)C(O)(c2ccc(Cl)cc2)C1 (centres unmarked) | -75.5
37 | O=C(CN1CCN(Cc2ccc3c(c2)OCO3)CC1)NCC(F)(F)F | 5.34
38 | CC(C(=O)N1CCCC1)N(C)CC(=O)Nc1cccc(F)c1 (centres unmarked) | -0.435
39 | O=S(=O)(Nc1ccc(Br)cc1)c1cccc(NC(=S)NCCN2CCOCC2)c1 | 3.16
40 | O=C(CCC(=O)N1CCOc2ccccc21)NC1CCCCCC1 | -20.8
41 | COc1ccc(CC(=O)NC(C)C2COc3ccccc3O2)cc1OC (centres unmarked) | -0.81
42 | CC1CCc2c(sc3nc4n(c(=O)c23)CCS4)C1 (centres unmarked) | -10.3

Row | Compound | hERG current change (%, negative = inhibition) at 10uM [%]
43 | COc1ccccc1CN1C2CCCC1CC(NC(=O)/C=C/c1ccccc1)C2 (centres unmarked) | -59.4
44 | C/C(=N/OC(=O)c1ccc(C)cc1)c1ccc(N2C(=O)C3CCCCC3C2=O)cc1 (centres unmarked) | 16
45 | Cc1ccc(C(=O)Nc2nc3ccccc3n2CCN2CCCC2)cc1 | -53.8
46 | CC(=O)NCCC(=O)Nc1cc(S(=O)(=O)N2CCCCC2)ccc1Oc1ccccc1 | -64.9
47 | COC1CCN(C(=O)CC2C(=O)NCCN2CC(C)(C)C)CC1 (centres unmarked) | 18.5
48 | O=C(c1cc2nc(-c3ccccc3)cc(-c3ccccc3)n2n1)N1CCCC1 | 9.99
49 | CCn1c(SCC(=O)Nc2nc(C)c(C)s2)nnc1-c1ccco1 | -68.8
50 | CCOC(=O)C1(CCCc2ccccc2)CCN(C(=O)COC)CC1 | -25.9
51 | CCc1ccccc1Nc1nc(N)nc(COC(=O)CCNS(=O)(=O)c2ccccc2)n1 | -62.7
52 | Cc1cc(OCc2ccc(C(=O)n3cccn3)o2)ccc1Cl | -0.553
53 | Cc1cnc(NC(=O)CSc2nc3ccccc3c(=O)[nH]2)s1 | -7.72
54 | NC(=O)C1CCCc2c1n(Cc1ccccc1)c1ccccc21 (centres unmarked) | -14.7
55 | CCN(CC(=O)Nc1cc(Cl)ccc1C)C(=O)CCOc1ccc(C)cc1 | -8.25
56 | O=C(/C=C/c1ccccc1Cl)NCc1ccccc1 | 10.2
57 | Nc1ccc(C(=O)OCC(=O)N2CCc3ccccc3C2)cc1[N+](=O)[O-] | -21.1
58 | Cc1nnc(SCC(=O)Nc2nsc(-c3ccc(Cl)cc3)n2)s1 | 0.522
59 | Cc1cc(-c2ccccc2)cc(C)[n+]1Cc1ccccc1.[O-][Cl+3]([O-])([O-])[O-] | 5.38
60 | CCn1c2ccc(F)cc2c2nnc(NN)nc21 | -9.93
61 | COc1ccc(C2c3[nH]c4ccccc4c3C[C@H]3C(=O)N(c4ccccc4C(=O)N4CCC[C@H]4C(=O)O)C(=O)N23)cc1 (some centres unmarked) | 3.11
62 | Cc1c(NC(=O)c2ccccc2)c(=O)n(-c2ccccc2)n1C | -3.48

— PMC4336329 (PLoS ONE, 2015)
